Compounds with a hit are over-represented: about 3.6% of the library has one in this group of screens.
Pf apPOL block: Pf-apPOL inhibitors, biochemical, fluorescence; Plasmodium falciparum apicoplast DNA polymerase (apPOL); Recombinant Pf-apPOL, molecular beacon fluorescence, 1.5 h; inhibition, % at 10 µM; hit rate 0.25% among 210,000
mHTT CaM bind: mutant huntingtin-calmodulin interaction inhibitors – biochemical, AlphaScreen, primary screen; P42858; AlphaScreen His-mHTT/GST-CaM binding, luminescence; inhibition, % at 15 µM; hit rate 3.6% among 190,000
Of the large screens only hits and unclear results are named; the others gave an inactive call; ! = a repeat was not active. No stated cut-off is given here; in the data, active means inhibition above about 50%; inactive means the rest.

O=C(c1ccc(=O)[nH]n1)N1CCN(c2ccc(-c3ccccn3)nn2)CC1	mHTT CaM bind 100.0
Cc1c(C)c(C)c(S(=O)(=O)Nc2cc(C(F)(F)F)cc(C(F)(F)F)c2)c(C)c1C	none (no result: mHTT CaM bind)
Cc1ccc(-n2nc3c(c2NC(=O)c2ccc(F)cc2)CSC3)c(C)c1	Pf apPOL block 57
O=C(Nc1cc(Cl)ccc1O)c1noc2c1CCCC2	none
O=C(c1ccco1)N1CCc2cc(S(=O)(=O)NC3CCCC3)ccc21	none
Cc1nc2c(C(=O)NCCc3ccccc3)c[nH]n2c(=O)c1Cc1ccccc1F	none
CCN1CCC2(CC1)N=C(c1cc(Cl)ccc1O)CC(c1ccc(OC)cc1)N2 (stereo not drawn)	mHTT CaM bind 100
O=C(O)CSc1nnc(-c2ccc(Cl)cc2)n1-c1ccccc1	none
CC1C(=O)N(Cc2cn(CC3CCCCC3)nn2)CCS(=O)(=O)N1Cc1ccc(-c2ccncc2)cc1 (stereo not drawn)	none
Cc1cccc(S(=O)(=O)N2CCCC(C)(C(=O)NCc3ccccc3)C2)c1 (stereo not drawn)	none
CCNC(=O)N1CCc2c(c(-c3nc(Cc4ccccc4)no3)nn2C)C1	none
COc1ccc(-c2c(C#N)c(N)n3c(nc4ccccc43)c2C#N)cc1	mHTT CaM bind 94.0
CSc1cccc(NC(=O)N2CCCC2c2nc(-c3ccccc3)no2)c1 (stereo not drawn)	none
CCN1CCN(c2ncc3c(n2)CCN(Cc2cccc(C)c2)C3)CC1	mHTT CaM bind 79
COc1ccccc1CC(=O)Nc1ccc(Oc2ccccc2)cc1	none
O=C(c1cccc(Br)c1)N1N=C(C(F)(F)F)CC1(O)c1ccc(Cl)cc1 (stereo not drawn)	none
COc1ccc(Cl)cc1NC(=O)c1ccc(-n2c(C)ccc2C)cc1	none
CC(C)(C)C1CCc2c(sc3c2C(=O)NC(c2ccccc2)N3)C1 (stereo not drawn)	none
COc1ccccc1CC(=O)N1CCCC1c1ccc(Cl)cc1 (stereo not drawn)	mHTT CaM bind 59
Cc1cc(Cl)ccc1NC(=O)N1CC2CC(NS(=O)(=O)c3cccs3)C1C2 (stereo not drawn)	none
CCOc1ccc(C(=O)Nc2ccc(C)cc2[N+](=O)[O-])cc1Br	none
COc1ccc(C(=O)N2CCC(N3CCN(Cc4ccccc4)C3=O)CC2)cc1OC	none
O=C1C(=Cc2ccco2)Oc2c1ccc1c2CN(CC2CCCO2)CO1 (stereo not drawn)	none
COc1ccc(C2=N/C(=C\c3ccc(SC)cc3)C(=O)O2)cc1OC	none
Cc1nccn1CC(C)C(=O)O (stereo not drawn)	none
CC1(C)CC(=O)C2=C(C1)Nc1ncnn1C2c1ccc(OCc2ccccc2)cc1 (stereo not drawn)	none
CCOc1ccc(NC(=O)C2CCCN(c3nnc4ccccn34)C2)cc1 (stereo not drawn)	none
CSc1ccccc1C(=O)N1CCN(c2c(C)nn(C3CCS(=O)(=O)C3)c2C)CC1 (stereo not drawn)	none
CN(C)c1cc(Nc2ccccc2)c2c3c(onc13)-c1ccccc1C2=O	mHTT CaM bind 96.0
CCCNC(=O)c1nc(C)n(C2CCN(C)CC2)c1C	none
O=C(O)c1cc(N2C(=O)C3C4C=CC(C5CC45)C3C2=O)ccc1Cl (stereo not drawn)	Pf apPOL block 63
Cc1ccccc1Cc1c(C)nc2c(C(=O)NC(C)C)cnn2c1C	mHTT CaM bind 71
COc1ccc(C2Nc3ccccc3C(=O)N2Cc2ccco2)cc1COc1ccc(Cl)cc1 (stereo not drawn)	mHTT CaM bind 55
O=C(CSc1n[nH]c(-c2ccncc2)n1)c1ccc(O)c(O)c1	mHTT CaM bind 84!
COc1ccc(NC(=O)C2CCCN(c3nccc4sc(C)cc34)C2)cc1OC (stereo not drawn)	mHTT CaM bind 70.6
COc1ccc(/C=C2/N=C(c3ccccc3Cl)OC2=O)c(OC)c1OC	none
O=c1cc(-c2ccccc2)oc2c(CN3CCCCC3)c(O)c(CN3CCCCC3)c(O)c12	none
COc1cccc(CNc2ncccn2)c1OC	none
Cc1cc(C(F)(F)F)nn1CC(=O)Nc1ccc([N+](=O)[O-])cc1Br	none
N#CC1=C(N)OC(c2ccccc2)=C(n2cnc([N+](=O)[O-])n2)C1c1ccccc1 (stereo not drawn)	mHTT CaM bind 75.4
O=C(Cc1ccccc1Cl)Nc1nnc(COc2ccccc2)o1	mHTT CaM bind 84
CN(CC(=O)N1CCOCC1)S(=O)(=O)c1ccc2[nH]c3c(c2c1)CCCC3	none
CC(=O)NCCc1csc(C2CCCN(C(=O)c3cccs3)C2)n1 (stereo not drawn)	none
Nc1ccc(C2Nc3ccccc3C3C=CCC32)cc1 (stereo not drawn)	mHTT CaM bind 85.3
FC(F)(F)c1ccc2c(c1)Nc1ccccc1S2	none (no result: mHTT CaM bind)
COCCCNC(=O)c1ccc2c(c1)ncn2-c1ccc(C)c(Cl)c1	none
COc1cc(OC)c(OC)cc1CNc1sc2c(c1C(=O)Nc1ccccc1OC)CCC2	mHTT CaM bind 53.0
NC(=O)c1c(Nc2ccc3c(c2)OCO3)sc(C(=O)c2ccc(Cl)cc2)c1N	mHTT CaM bind 56
O=C(CCc1cc2ccccc2[nH]c1=O)N1CCCCC1	none
Cc1ccc(S(=O)(=O)Nc2ccccc2-c2ccccc2)cc1	none
COc1cccc(N2CCN(C(=O)c3ccc4c(c3)CC(=O)N4C)CC2)c1	none

Source: PubChem (University of Kansas High Throughput Screening Laboratory)
